# Screens (PubChem)
# SARS PLpro yeast: qHTS of Yeast-based Assay for SARS-CoV PLP; AID 485353, 2010; S. cerevisiae expressing SARS-CoV PLpro, growth rescue; hit rate 0.19% among 330,000; Potency, µM (top dose mostly 32.9 µM), for inactives: at the highest dose activity, positive = growth rescue, most hits filed as activators; calls by dose curve; also: potency is read from the fitted curve at half-maximal effect; 0% is about no effect; nearly all actives have a fitted effect of over 55% in size
# Pf growth 48h: Primary qHTS for delayed death inhibitors of the malarial parasite plastid, 48 hour incubation. P. falciparum luciferase growth in erythrocytes, 48 h. Potency, µM (series often up to 28.7 µM), inactives show at the top dose activity change, negative = inhibition, most hits filed as inhibitors. hit rate 5.9% among 310,000. AID 504832, 2011; also: potency is read from the fitted curve at half-maximal effect; % is scaled to controls: 0 for no effect and ±100 for the full control effect
#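 In quantitative HTS format, infected erythrocytes bearing luciferase-reporter parasites were treated for a single generation at 37 C. Luminescence after adding detection reagent served as the growth measure.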
# Pf growth 96h: Primary qHTS for delayed death inhibitors of the malarial parasite plastid, 96 hour incubation. hit rate 6.9% among 320,000. Potency, µM (series often up to 28.7 µM), inactives show top-dose activity change, negative = inhibition, actives largely listed as inhibitors. P. falciparum luciferase reporter growth, 96 h; also: potency is read from the fitted curve at half-maximal effect; % is scaled to controls: 0 for no effect and ±100 for the full control effect
#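 P. falciparum expressing integrated firefly luciferase grown in erythrocytes (2% hematocrit, 0.05% parasitemia final) with compounds for 96 hours at 37 C, 5% CO2. Growth inhibition read as loss of luminescence after adding luciferase detection reagent.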
# AMA1 RON2 block: qHTS for Inhibitors of AMA1-RON; Towards Development of Antimalarial Drug Lead: Primary Screen; Plasmodium falciparum AMA1 (3D7) - RON2 peptide interaction; AlphaScreen AMA1-biotinylated RON2 peptide binding; Potency, µM (doses to about 58.2 µM), for the others: top-dose activity change, negative = inhibition, usual class: inhibitors; hit rate 0.2% among 360,000; AID 720542, 2013;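 also: potency is read from the fitted curve at half-maximal effect; 0% = vehicle wells and -100% = peptide control; nearly all actives have a fitted effect of over 45% in size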
#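 AMA1 (3D7) with his tag at 25 nM final met compounds first, then biotinylated RON2 peptide at 25 nM; detection used donor plus acceptor beads, 10 µg/mL apiece, read by AlphaScreen after 30 min at room temperature.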
# HCV inh: qHTS Assay for Inhibitors of Hepatitis C Virus (HCV); AID 651820, 2012; Potency, µM (doses to about 41.8 µM), inactives show at the highest dose activity change, negative = inhibition, most hits filed as inhibitors; Huh7.5.1 HCVcc-Cre infection, luciferase reporter, 44 h; hit rate 3.4% among 340,000; also: potency is read from the fitted curve at half-maximal effect; % is scaled to controls: 0 for no effect and ±100 for the full control effect
#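 A cell-based infection assay in which seeded cells (1,000 per well) receive test compound after 4 h, are inoculated with HCVcc-Cre at approximately 0.5 moi, and are incubated 44 h before luminescence detection.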
# NS1 function inh: qHTS Assay for Inhibitors of Influenza NS1 Protein Function; Potency, µM (doses to about 46.1 µM), inactives show top-dose activity, positive = more growth; hit rate 0.4% among 270,000; AID 2326, 2010; calls by dose curve; also: potency is read from the fitted curve at half-maximal effect; actives are rising curves; nearly all actives have a fitted effect of over 50% in size
#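 Growth recovery, yeast-based: influenza A NS1 expressed in S. cerevisiae causes slow growth, and suppressors are detected by OD600. The parent strain without NS1 is used as positive control.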
# CLK4 cf ADPGlo: Confirmaiton Assay for Inhibitors of CDC-like Kinase 4 (ADP-Glo Assay); hit rate 80% among 65; shares compounds with Pf growth 48h; Potency, µM (highest dose often 80 µM), inactives show at the top dose activity, negative = inhibition, most hits filed as inhibitors; recombinant Clk4, RS peptide, ADP-Glo luminescence
# Target sequence (Q9HAZ1 whole entry, looked up): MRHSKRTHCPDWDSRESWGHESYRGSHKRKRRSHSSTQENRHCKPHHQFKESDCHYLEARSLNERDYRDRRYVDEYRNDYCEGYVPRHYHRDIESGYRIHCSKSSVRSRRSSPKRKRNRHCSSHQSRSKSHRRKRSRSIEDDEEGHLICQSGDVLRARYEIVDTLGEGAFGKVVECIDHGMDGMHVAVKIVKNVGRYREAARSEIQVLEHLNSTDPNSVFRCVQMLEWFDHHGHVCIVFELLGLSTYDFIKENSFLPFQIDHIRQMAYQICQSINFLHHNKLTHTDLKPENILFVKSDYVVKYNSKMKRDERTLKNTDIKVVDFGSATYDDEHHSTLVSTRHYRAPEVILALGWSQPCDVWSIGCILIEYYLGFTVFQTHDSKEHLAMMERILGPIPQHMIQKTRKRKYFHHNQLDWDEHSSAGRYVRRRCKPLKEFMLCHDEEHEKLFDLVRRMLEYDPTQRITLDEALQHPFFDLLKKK
# CLK4 ADP FP: Confirmation Assay for Inhibitors of CDC-like Kinase 4 (ADP-FP Assay); shares compounds with Pf growth 48h; hit rate 70% among 65; AID 1983, 2009; recombinant Clk4, ADP Transcreener FP, RS peptide; Potency, µM (titrated, usually from 80 µM), inactives show at the highest dose activity, negative = inhibition, actives largely listed as inhibitors
# HCV confirm: qHTS Assay for Inhibitors of Hepatitis C Virus (HCV): Confirmation Assay for Cherry-picked Compounds; Potency, µM (series often up to 41.8 µM), for the others: at the top dose activity, negative = inhibition, actives largely listed as inhibitors; shares compounds with HCV inh; HCVcc-Cre infectious virus cell assay, luciferase, inhibition; hit rate 78% among 640; also: potency is read from the fitted curve at half-maximal effect; nearly all actives have a fitted effect of over 80% in size
# HCV host tox: qHTS Assay for Inhibitors of Hepatitis C Virus (HCV): Cytotoxicity Counterscreen for Cherry-picked Compounds. shares compounds with HCV inh. HCV host cell line cytotoxicity counterscreen. Potency, µM (titrated, usually from 41.8 µM), inactives show at the highest dose activity change, negative = cytotoxicity, hits mostly inhibitors. hit rate 22% among 640. AID 720576, 2013;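 also: potency is read from the fitted curve at half-maximal effect; 44 h compound exposure; % is scaled to controls: 0 for no effect and ±100 for the full control effect; nearly all actives have a fitted effect of over 55% in size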
# Active calls of the source: *; ? = inconclusive; . = no result given; [ ] = another dose, or the depositor's remark. In the library only some 12% were active in any assay of this set; here they are far more common. Unless noted, calls follow the shape of the dose curve; as a rule, active = well fitted curve in the direction sought with a large enough effect; inconclusive = small, poorly fitted or top-dose-only effect, or another doubt; inactive = no such curve, though single readings can be large; an effect the other way counts as inactive or inconclusive.
SMILES,SARS PLpro yeast,Pf growth 48h,Pf growth 96h,AMA1 RON2 block,HCV inh,NS1 function inh,HCV confirm,HCV host tox,others
CCOCCCn1c(=N)c(C(N)=S)cc2c(=O)n3cccc(C)c3nc21,-3%,?,.,7%,?,-8%,20µM*,-98%,
COc1ccccc1NC(=O)c1ccc(NC(=O)COC(=O)c2ccc(O)cc2)cc1,-9%,?,-22%,6%,?,.,?,?,
COc1ccc2c(c1OC)C(=O)N1C2SC[C@H]1C(=O)NC1CC1 (stereo partly specified),3%,8%,31%,-2%,1µM*,-3%,-10%,5%,
CC(NC(=O)CSc1ncn[nH]1)c1ccc(Cl)cc1Cl (stereo unspecified),-2%,-4%,-2%,4%,18%,6%,.,.,
Cn1cc(C=O)c2cc(F)ccc21,0%,9%,28%,-1%,9%,2%,.,.,
O=C1OCCN1C(=O)[C@H]1[C@H](c2ccc([N+](=O)[O-])cc2)C(c2ccc(F)cc2)=NN1c1ccc(Br)cc1,18%,.,.,-1%,-56%,.,?,26%,
Cn1cc(CNCc2ccc(OC(F)(F)F)cc2)c(-c2ccc3c(c2)OCCO3)n1,0%,-13%,?,-8%,1µM*,7%,1µM*,5µM*,
CC(Sc1nnnn1C1CCCC1)C(=O)Nc1cccc(S(=O)(=O)N2CCOCC2)c1 (stereo unspecified),8%,-32%,?,12%,13%,.,.,.,
CCN(C[C@H]1N[C@@](Cc2ccccc2)(C(=O)OC)[C@H]2C(=O)N(Cc3ccccc3)C(=O)[C@@H]12)S(=O)(=O)c1ccc(C(F)(F)F)cc1,-1%,.,.,-2%,7.1µM*,.,?,51%,
Cc1cc(S(=O)(=O)Nc2cccc(O)c2)c(C)s1,13%,?,-30%,14%,-13%,4%,.,.,
CC(C)n1c(NCCc2ccccc2)nc2c1c(=O)n(C)c(=O)n2C,1%,-12%,-15%,3%,?,0%,7.9µM*,?,
COC(=O)C1=C(C(=O)OC)SC2(S1)C(C(=O)OC)=C(C(=O)OC)Sc1c2ssc1=O,.,.,.,28µM*,?,.,10µM*,7.9µM*,
CCOC(=O)c1c(N2C(=O)Nc3ccccc3N2O)sc2c1CCCC2,11%,-16%,?,-7%,6%,21%,.,.,
CCOC(=O)c1c(NC(=O)COC(=O)Cn2cnc3ccccc32)sc2c1CCC(C)C2 (stereo unspecified),-23%,7%,39%,-19%,?,-2%,.,.,
CN1CCN(S(=O)(=O)c2ccc(N(C)Cc3ccc(C(F)(F)F)cc3)c([N+](=O)[O-])c2)CC1,3%,10µM*,?,?,3.2µM*,.,14µM*,28µM*,
CCN(CC)c1ccc(NC(=O)/C=C/c2cc(Br)ccc2OC)cc1,-5%,?,0%,?,?,-17%,13µM*,?,
C=CCn1c(O)c(N=Nc2ccccc2C)c2ccccc21,-2%,-1%,43%,-5%,14%,-1%,.,.,
COc1ccccc1CNc1nc(=S)[nH]c2cc(OC)c(OC)cc12,1%,?,1%,80%,-15%,10%,.,.,
Cc1cc2c(cc1C)C(c1cccc(F)c1)CC(=O)N2 (stereo unspecified),-6%,-3%,13%,-3%,-10%,-26%,.,.,
CC1(C(=O)NS(=O)(=O)c2cccc(C#N)c2)CCN1C(=O)c1ccco1 (stereo unspecified),.,.,.,4%,.,.,.,.,
CN(C)Cc1c(C(=O)N/N=C/c2cccs2)nnn1-c1nonc1N,7%,11%,5%,-9%,28%,5%,.,.,
O=C(Nc1ccc([N+](=O)[O-])cc1)/C(=C/c1cccc([N+](=O)[O-])c1)NC(=O)C1CCCCC1,2%,?,?,2%,?,9%,22µM*,48%,
COc1ccc(-c2sc3ccc(N4CCOCC4)cc3c2C#CCO)cc1,-1%,.,.,-6%,3.2µM*,.,4.4µM*,5µM*,
Cc1cccc(CNc2ncnc3ccc(-c4ccc5c(c4)OCO5)cc23)c1,-7%,5.9µM*,3.3µM*,.,.,.,.,.,CLK4 cf ADPGlo=0.11µM*;CLK4 ADP FP=0.1µM*
COc1ccc(CC(O)COS(N)(=O)=O)cc1 (stereo unspecified),-13%,18%,?,15%,54%,-1%,.,.,
SMILES,SARS PLpro yeast,Pf growth 48h,Pf growth 96h,AMA1 RON2 block,HCV inh,NS1 function inh,HCV confirm,HCV host tox,others
O=C(COc1ncnc2scc(-c3ccccc3)c12)NCCN1C(=O)CSC1=O,1%,0%,6%,.,.,8%,.,.,
CN(CC(=O)Nc1ccc(Cl)c(Cl)c1)C(=O)CC1OC(=O)c2ccccc21 (stereo unspecified),.,0%,-7%,9%,7%,.,.,.,
Cc1cc(Cl)c2oc(C(=O)N3CCN(C(=O)c4ccco4)CC3)c(C)c2c1,-21%,?,6%,-6%,?,-21%,?,-12%,
Cc1csc(NC(=O)c2ccc(C)c(S(=O)(=O)N3CCOCC3)c2)n1,1%,?,?,.,.,.,.,.,
COC(=O)C1=CN(c2ccc(C)cc2)C(N)=C(C#N)C1c1ccccc1F (stereo unspecified),.,.,.,7%,.,.,.,.,
CC(Nc1cc(N2CCNCC2)ccc1[N+](=O)[O-])c1ccccc1 (stereo unspecified),-4%,-25%,35%,?,3.5µM*,?,?,55%,
O=C(Cn1cnc2ccccc2c1=O)Nc1ccc2c(c1)OCCO2,-2%,99%,-13%,-3%,13%,-9%,.,.,
